Results as given in PubChem BioAssay AID488969 (Vanderbilt High Throughput Screening Facility, 2010).
The full ranking holds about 110,000 compounds; the median of “z-score” is about -0.1, and the highest 2% start at about 2. Many of the other results were omitted from the sample, so the highest values are more common in it than they were. Active and inactive are the calls of the source.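 Rule for the calls: active = z-score in the third read window above 3 or below -3; inactive = the rest.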

What follows are compounds tested against Metabotropic glutamate receptor 8 (Rattus norvegicus) (UniProt P70579) (assay: mGluR8 Gi/Go-coupled signaling modulation – cell-based, rat, thallium flux, HTS, primary screen (AID 488969)). Settings: HEK293 rat mGluR8, GIRK (G protein-gated inwardly rectifying potassium channel) thallium flux, FluoZin2; at 10 µM; stronger effect = higher value; submaximal glutamate (EC20) added with thallium.
Metabotropic glutamate receptor 8 (Rattus norvegicus), sequence (P70579 whole entry, looked up): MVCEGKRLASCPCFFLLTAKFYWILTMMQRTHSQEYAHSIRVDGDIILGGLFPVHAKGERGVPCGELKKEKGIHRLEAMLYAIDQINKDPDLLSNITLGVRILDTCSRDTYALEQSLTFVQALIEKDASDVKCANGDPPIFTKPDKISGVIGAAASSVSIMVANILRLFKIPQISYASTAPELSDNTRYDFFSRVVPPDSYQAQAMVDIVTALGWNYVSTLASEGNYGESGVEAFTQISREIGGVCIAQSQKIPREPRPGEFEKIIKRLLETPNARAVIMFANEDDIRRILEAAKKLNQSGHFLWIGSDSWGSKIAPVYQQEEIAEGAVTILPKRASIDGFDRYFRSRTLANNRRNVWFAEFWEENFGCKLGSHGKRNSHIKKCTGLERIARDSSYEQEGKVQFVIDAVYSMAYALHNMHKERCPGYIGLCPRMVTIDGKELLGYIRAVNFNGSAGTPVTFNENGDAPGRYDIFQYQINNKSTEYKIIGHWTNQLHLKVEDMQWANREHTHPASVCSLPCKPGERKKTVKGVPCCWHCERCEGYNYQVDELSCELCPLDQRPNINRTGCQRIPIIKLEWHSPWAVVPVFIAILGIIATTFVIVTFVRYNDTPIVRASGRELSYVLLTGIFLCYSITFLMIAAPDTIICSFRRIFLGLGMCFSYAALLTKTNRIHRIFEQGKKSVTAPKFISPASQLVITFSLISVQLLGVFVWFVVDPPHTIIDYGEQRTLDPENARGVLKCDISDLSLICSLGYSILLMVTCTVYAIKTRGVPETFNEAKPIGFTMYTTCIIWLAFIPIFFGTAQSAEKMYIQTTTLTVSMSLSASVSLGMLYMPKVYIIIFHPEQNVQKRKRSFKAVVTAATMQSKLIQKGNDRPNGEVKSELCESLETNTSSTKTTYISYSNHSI

SMILES | z-score
Cc1ccc(NC2=NC(=S)N(CC#N)C23CCCCC3)cc1 | 3.98 (active)
Cc1cc(SCC(=O)c2cc(C)n(C)c2C)nc2ccccc12 | -0.0351
Cc1ccc(N2C(=S)N=C(Nc3ccccc3C)C23CCOC(C)(C)C3)cc1 (configuration not stated) | 15 (active)
O=C(COC(=O)c1ccc(Br)o1)Nc1cccc(S(=O)(=O)N2CCCCCC2)c1 | 0.698
O=C(Nc1ccccc1)N1CCCc2ccccc21 | -0.0768
CCOC(=O)N1CCN(/C=C(\C#N)c2nc3ccccc3s2)CC1 | 1.73
CCCCCCC1CC(CSC(=N)N)OC1=O (configuration not stated) | 0.116
CN(C)c1ccc(N=Nc2ccccc2C(=O)OCC(=O)NC2CCCC2)cc1 | -0.235
O=C(Nc1ccccc1)C(Cc1cccs1)c1nn[nH]n1 (configuration not stated) | 0.0119
Cc1ccc(Nc2nc(Oc3ccc(=O)[nH]n3)nc(N(C)C)n2)cc1 | -0.00557
Cc1noc(/C=C/N(C)C)c1S(=O)(=O)N1CCCC(C(=O)NCCC2=CCCCC2)C1 (configuration not stated) | -0.237
O=C(CCS(=O)(=O)c1ccccc1)Nc1nc2c(s1)COc1ccccc1-2 | -0.504
Cc1[nH]n(-c2ccc(Cl)cc2)c(=O)c1C=NC12CN3CN(CN(C3)C1)C2 | -0.111
CC1=CC(C)(C)Nc2ccc(OC(=O)C(Cc3ccccc3)N3C(=O)c4ccccc4C3=O)cc21 (configuration not stated) | 1.05
Cc1nn(CCc2n[nH]c(=S)n2C2CCCCC2)c(C)c1Br | -0.451
O=C(NC(=S)Nc1ccccn1)c1ccc([N+](=O)[O-])cc1 | 0.166
COc1ccc(NC(=O)NC23CC4CC(CC(C4)C2)C3)cc1OC | -0.136
Cc1ccc(S(=O)(=O)NCCC(=O)NC2CCCC2)cc1 | 0.757
O=C(NC(=S)Nc1ccc(S(=O)(=O)N2CCCC2)cc1)c1cccs1 | 1.1
C=CCn1c(=N)n(CC(O)COc2ccccc2OC)c2ccccc21 (configuration not stated) | 1.12
CC1CCc2c(C(=O)Nc3ccc(OC(F)(F)F)cc3)csc2C1 (configuration not stated) | -0.225
CC1CCCC(C)N1C(=O)CSc1nnc(NC(=O)Cc2cccs2)s1 (configuration not stated) | -1.05

SMILES | z-score
CN1CCN(CCC(=O)Nc2ccc3c(c2)OCO3)CC1 | 0.213
O=C(NCC1CCCO1)C1CCN(S(=O)(=O)c2cccc3nonc23)CC1 (configuration not stated) | 0.153
CC(=O)N1CCN=C1SCc1ccc(Br)cc1 | 2.58
CCCN(CCC)CCCOC(=O)c1ccc(Cl)cc1Cl | 3.95 (active)
O=C(C1=C(O)/C(=C/c2ccc(O)cc2)CCC1)C(F)(F)F | 0.181
CCOC(=O)C(CCCOc1cccc(CC)c1)C(=O)OCC | 0.094
CC(C)COP(=O)(c1ccc(N(C)C)cc1)C(O)c1ccccn1 (configuration not stated) | 0.147
COc1ccc2nc(N3C(=O)/C(=C/c4ccc(Cl)cc4)NC3=S)sc2c1 | 6.84 (active)
CN1C(=O)c2ccccc2C(C(=O)NCC2CCCO2)C1c1c[nH]c2ccccc12 (configuration not stated) | -1.14
CCOC(=O)c1c(NC(NC(C)=O)C(Cl)(Cl)Cl)sc2c1CCCC2 (configuration not stated) | -2.34
COC(=O)C(O)(CC(=O)Nc1ccc(OC(F)(F)F)cc1)C(F)(F)F (configuration not stated) | -0.408
Cn1nnnc1SCC(=O)Nc1ccccc1C(=O)NCc1ccccc1 | 0.00964
Cc1csc(NC(=S)Nc2cccc(Cl)c2)n1 | 14.7 (active)
CCOCCCNC(=O)CN1C(=O)CSc2cc(S(=O)(=O)N3CCCCCC3)ccc21 | -0.263
Cc1ccc(S(=O)(=O)N2CCCC2C(=O)O)cc1 (configuration not stated) | 0.451
CCN(CC)S(=O)(=O)c1ccc(NC(=O)C2CCCO2)cc1 (configuration not stated) | -0.205
Nc1nc(NCc2ccccc2)nc(NCc2ccccc2)c1[N+](=O)[O-] | -0.14
O=C(NCc1ccncc1)C1CCCN(S(=O)(=O)Cc2ccccc2)C1 (configuration not stated) | -0.193
CC1(C)CC(NS(=O)(=O)c2ccc(S(=O)(=O)N3CCOCC3)cc2)CCO1 (configuration not stated) | 2.05
CCN(CC)CCNC(=O)c1cc2c(=O)n(C)c3ccccc3c2n1C | 1.25
CC(C)c1nc(=S)c2ccccc2[nH]1 | 13.7 (active)
Cc1ccc(S(=O)(=O)N2CCC(C(=O)N3CCC[C@H]3C(=O)NCc3ccccc3)CC2)cc1 | -0.265

SMILES | z-score
CSCSC1=C(C#N)C(c2ccc(Cl)cc2)C(C(C)=O)=C(C)N1 (configuration not stated) | 3.87 (active)
Cc1cc(C(=O)NCC(=O)OCC(=O)N(C(C)C)C(C)C)ccc1[N+](=O)[O-] | -0.0582
COc1ccc(CC(=O)OCCN(C)C)cc1 | 0.0321
COc1ccc(-c2nnc(NC(=O)C(C)C)o2)cc1 | 2.14
Cc1nc2ccc(S(=O)(=O)NCC(=O)N3CCOCC3)cc2s1 | -0.0788
O=C(Nc1ccncc1)c1ccc2c(c1)C(=O)N(C1CCCCC1)C2=O | 6.89 (active)
Cc1ccccc1N=Nc1ccc(O)c2ncccc12 | 4.67 (active)
CCCn1nnc(NC(=O)c2sc3ccccc3c2Cl)n1 | 0.0281
O=C(CNC(=O)C12CC3CC(CC(C3)C1)C2)N1CCN(S(=O)(=O)c2cccs2)CC1 | -0.178
CCCCn1c(SCc2nc(N)nc(Nc3ccccc3C)n2)nc2ccccc2c1=O | 3.44 (active)
Cc1ncoc1C(=O)Nc1ccc(Oc2ccccc2)cc1 | 2.26
COc1cc2cc(CN(CCc3ccccc3C)C(=S)NCCCN(C)C)c(=O)[nH]c2cc1OC | 0.66
CCc1cc(C(=O)N=Nc2c(O)[nH]c3ccc([N+](=O)[O-])cc23)c2ccccc2n1 | -0.481
C=CCNC(=S)Nc1ccc(Br)cc1F | -0.377
Cc1ccc(CCSc2ccc(C(C)C)cc2)cn1 | -0.399
CC(C)c1nc(N2CCOCC2)c(C#N)c2c1CCC2 | 0.532
CC1CCCCC1n1c(=S)[nH]c2ccccc2c1=O (configuration not stated) | 16.2 (active)
O=C(O)C1CCN(C(=O)c2ccc(Cl)cc2)CC1 | 0.000989
CCNC(=S)SCCOc1ccc(C)cc1 | 0.376
CC(c1ccccc1)n1c(SCC(=O)N2CC(=O)Nc3ccccc32)nc2ccccc2c1=O (configuration not stated) | 4.74 (active)
COc1ccccc1C(=O)NCc1ccccc1 | -0.524
Cc1cccc(OCCSc2nc3c([nH]2)c(=N)ncn3Cc2ccccc2)c1 | -0.0916

SMILES | z-score
C=C(C)c1cccc(C(C)(C)NC(=O)N2CC(C)OC(C)C2)c1 (configuration not stated) | -0.0325
Cc1ccc(C(C)(C)C)c(OCCCCN2CCCC2)c1 | 0.658
O=C(CSc1nc2ccccc2c(=O)n1-c1ccccc1)N1CCCC1 | -0.689
O=C(NCCCN1CCCCCC1)c1ccc2c(c1)NC(=O)C(N1CCOCC1)S2 (configuration not stated) | 0.756
CN(C)S(=O)(=O)c1cccc(C(=O)Nc2cc(Cl)cc(Cl)c2)c1 | -0.468
CC(C)C(=O)NC(Nc1ccccc1F)C(Cl)(Cl)Cl (configuration not stated) | -0.185
O=C(Nc1ccc2oc(=O)ccc2c1)c1cc2ccccc2o1 | -1.25
Cc1cccc(Sc2ccc([N+](=O)[O-])cc2[N+](=O)[O-])n1 | -0.278
Cc1nc2ccccn2c1C(=O)N/N=C/c1ccc2c(c1)OCO2 | 0.65
COC(=O)c1ccc(NC(=O)C23CCC(C)(C(=O)O2)C3(C)C)cc1 (configuration not stated) | 2.35
CCOc1ccc(Nc2oc(-c3ccccc3Cl)nc2C#N)cc1 | -0.217
COc1cccc(OCC(=O)N(Cc2nc(-c3ccc(Cl)cc3)no2)C(C)C)c1 | 0.0492
Cc1ccccc1OCc1nc2ccccc2c(=O)n1/N=C/c1cccc([N+](=O)[O-])c1 | -0.0563
O=C(NCc1ccccc1F)c1cccs1 | -0.158
CCCC12CN3CCN(CC(C3)/C1=N\NC(=O)Nc1ccccc1)C2 | -0.242
O=C(NC(=S)Nc1cc(C(F)(F)F)ccc1Cl)c1ccccc1 | 1.04
CCOc1cc(N2CCOCC2)c(OCC)cc1NC(=O)COC(=O)CCc1c[nH]c2ccccc12 | 8.03 (active)
Nc1nc(CSC(=S)N2CCOCC2)nc(Nc2ccc(F)cc2)n1 | -0.0752
Cn1c(C(=O)NCCN2CCOCC2)cc2c(=O)n(C)c3ccccc3c21 | -2.82
O=C(O)C1CCN(C(=O)c2ccccc2Cl)CC1 | -0.551
O=C(NCc1ccccn1)c1ccc(CNS(=O)(=O)c2ccc(F)cc2)cc1 | -0.111
CC(=O)N1CCCc2cc(S(=O)(=O)N(C)Cc3ccccc3)ccc21 | 0.884

SMILES | z-score
CCCNC(=O)C(=O)Nc1ccc(N(C)C)cc1 | -0.0526
O=C(c1ccc2c(=O)n(C3CCCC3)c(=S)[nH]c2c1)N1CCc2ccccc21 | 9.93 (active)
COc1ccc(C2CC(c3ccc(Br)cc3)Nc3nc(N)nn32)cc1 (configuration not stated) | 1.67
CS(=O)(=O)N(CC(=O)NCc1ccco1)c1cc(C(F)(F)F)ccc1Cl | 0.181
Cc1cccc(NC(=S)NCCc2c[nH]c3ccccc23)c1 | 0.201
COCCN=c1scc(-c2cccs2)n1/N=C/c1ccc(O)c(O)c1O | 2.93
C=CCN1C(=O)/C(=C2/Sc3ccccc3N2C)SC1=Nc1ccccc1C | -0.792
C=CCOC(=O)C1=C(C)NC(SCC)=C(C#N)C1c1ccc(Cl)cc1 (configuration not stated) | 0.285
Clc1ccc(C(c2nnnn2C2CCCC2)N2CCSCC2)cc1 (configuration not stated) | -0.998
Cc1ccc(CO/N=C\Cc2snc(Sc3ncc(C(F)(F)F)cc3Cl)c2C#N)cc1 | 0.0198
CCC(=O)Nc1ccc2c(c1)ncn2-c1ccccc1 | 0.261
COc1cc(NC(=O)c2ccc(C)cc2)c(OC)cc1NC(=O)CN1CCOCC1 | -0.672
CN1C(=O)C(O)(C2OC(C)(C)CCC2=O)c2ccccc21 (configuration not stated) | -0.0799
Cc1cs/c(=N\N=C\c2cccc([N+](=O)[O-])c2)n1Cc1ccco1 | 5.13 (active)
O=C(Nc1ccccc1N1CCOCC1)c1ccccc1[N+](=O)[O-] | -0.093
CNS(=O)(=O)c1cc(C(=O)NCc2ccco2)ccc1Cl | 0.119
CC(C)COP(=O)(c1ccc(N(C)C)cc1)C(O)c1ccncc1 (configuration not stated) | -0.817
S=c1[nH]nc(-c2ccco2)n1/N=C/c1cccc(Cl)c1Cl | 5.73 (active)
COCCCn1c(SCC(=O)N2CCc3ccccc32)nnc1-c1ccco1 | -0.129
